# Measured values as given in PubChem BioAssay (NCATS).
# Values without a mark were called inactive. Records with an inconclusive call do not appear. Entries that show only a call come without a potency. Calls of active or inactive are those of the source. Unless noted, calls follow the shape of the dose curve; as a rule, active = well fitted curve in the direction sought with a large enough effect; inconclusive = small, poorly fitted or top-dose-only effect, or another doubt; inactive = no such curve, though single readings can be large; an effect the other way counts as inactive or inconclusive. Square brackets hold non-standard residues; d marks the D form. Peptide text beside a SMILES is read from it. ξ: configuration not given here. d(hArg(Et2)) = CCN=C(NCC)NCCCC[C@@H](N)C(=O)O; hArg(Et2) = CCN=C(NCC)NCCCC[C@H](N)C(=O)O; Phe(4-Cl) = N[C@@H](Cc1ccc(Cl)cc1)C(=O)O; ξ2Nal = NC(Cc1ccc2ccccc2c1)C(=O)O; 3Pal = N[C@@H](Cc1cccnc1)C(=O)O; ξP = O=C(O)C1CCCN1
# How the values were obtained:
# [1] = Viability counterscreen for antagonist of constitutive androstane receptor (CAR) against the NCATS DSHEA and TCM libraries (AID 1794837);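 also: compound exposure lasted 24 h before viability reading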
# Summary of the method: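 HepG2-CYP2B6-hCAR cells (2,500/well) were allowed to attach for 5 h, then exposed to compounds with 48 uM CITCO for 24 h at 37C. Viability was read by CellTiter-Fluor fluorescence after 1 h.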
# [2] = Viability counterscreen for agonist of constitutive androstane receptor (CAR) against the NCATS DSHEA and TCM libraries (AID 1794838);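 also: HepG2 cells with CYP2B6 reporter and hCAR plus 0.75 µM PK11195 antagonist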
# Summary of the method: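 HepG2-CYP2B6-hCAR cells (2,500/well) attached 5 h, then got compounds plus 0.75 uM PK11195 final. After 24 h at 37C, viability read by CellTiter-Fluor fluorescence (Ex/Em 405/540 nm).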
# [3] = HepG2 viability counterscreen (readout 2: ATP content) against the NCATS DSHEA and TCM libraries (AID 1794840);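 also: HepG2 cells exposed to substances for about 24 h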
# Summary of the method: (§1)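 HepG2 cells (1,000 cells/well) attached ~4 h, then treated ~24 h at 37C with substances. Protease activity read by GF-AFC (25 uM final, 30 min, Ex/Em 380/510 nm); ATP content then by CellTiter-Glo luminescence.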
# [4] = HepG2 viability counterscreen (readout 1: protease activity) against the NCATS DSHEA and TCM libraries (AID 1794841);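 also: cells exposed to compounds for about 24 h before the protease read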
# Summary of the method: as §1
# [5] = target: Cytochrome P450 2D6 (Homo sapiens) (UniProt P10635); test: qHTS for inhibitors of CYP2D6 against the NCATS DSHEA and TCM libraries (AID 1919972)
# Chain of Cytochrome P450 2D6 (Homo sapiens) (P10635 whole entry, looked up): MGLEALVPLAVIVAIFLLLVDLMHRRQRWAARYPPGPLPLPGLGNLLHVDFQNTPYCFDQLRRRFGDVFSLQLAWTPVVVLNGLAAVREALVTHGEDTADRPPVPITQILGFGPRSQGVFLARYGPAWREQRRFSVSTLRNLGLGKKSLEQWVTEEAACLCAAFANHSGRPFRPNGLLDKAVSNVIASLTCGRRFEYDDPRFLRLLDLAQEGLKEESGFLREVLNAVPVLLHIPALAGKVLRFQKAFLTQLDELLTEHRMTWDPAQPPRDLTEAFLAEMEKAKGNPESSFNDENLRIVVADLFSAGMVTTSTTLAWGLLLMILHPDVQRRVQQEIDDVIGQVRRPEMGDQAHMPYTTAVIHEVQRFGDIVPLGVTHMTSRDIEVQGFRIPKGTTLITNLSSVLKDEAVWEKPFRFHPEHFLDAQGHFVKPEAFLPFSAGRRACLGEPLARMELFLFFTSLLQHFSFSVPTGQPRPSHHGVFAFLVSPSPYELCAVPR
# Summary of the method: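 qHTS, concentration–response format with most substances from 19.5 nM. CYP2D6 + pro-luciferin substrate, 15 min with compound, then 1x NADPH regen, 30–45 min RT dark. Glo detection 30 min, luminescence. Quinidine control.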
# [6] = target: Cytochrome P450 2C19 (Homo sapiens) (UniProt P33261); test: qHTS for inhibitors of CYP2C19 against the NCATS DSHEA and TCM libraries (AID 1919974);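 also: luminescence from luciferin released by CYP2C19 oxidation of a pro-luciferin substrate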; also: potency is read from the fitted curve at half-maximal effect
# Chain of Cytochrome P450 2C19 (Homo sapiens) (P33261 whole entry, looked up, canonical isoform): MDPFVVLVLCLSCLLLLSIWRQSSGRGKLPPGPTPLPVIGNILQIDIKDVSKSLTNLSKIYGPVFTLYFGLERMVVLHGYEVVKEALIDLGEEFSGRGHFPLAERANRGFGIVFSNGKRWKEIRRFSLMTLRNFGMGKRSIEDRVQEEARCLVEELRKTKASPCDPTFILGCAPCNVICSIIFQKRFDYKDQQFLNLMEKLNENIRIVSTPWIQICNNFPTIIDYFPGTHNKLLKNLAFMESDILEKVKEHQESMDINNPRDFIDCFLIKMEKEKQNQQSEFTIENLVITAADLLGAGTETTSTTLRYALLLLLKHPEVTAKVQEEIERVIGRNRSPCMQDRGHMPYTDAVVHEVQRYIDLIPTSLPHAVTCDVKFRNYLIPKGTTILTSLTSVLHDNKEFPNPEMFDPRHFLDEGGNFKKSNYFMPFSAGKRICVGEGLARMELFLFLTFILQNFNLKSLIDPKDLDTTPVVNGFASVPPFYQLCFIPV
# Summary of the method: (§2)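 Isoform-specific enzyme and substrate levels; enzyme-free wells as background. Reaction: 1x NADPH regenerating system, 30-45 min, room temperature, shielded from light; luminescent detection reagent added, 30 min.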
# [7] = KB-3-1 P-gp reporter qHTS against the NCATS DSHEA and TCM libraries (AID 1919975)
# Summary of the method: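 Parental KB-3-1 human cervical adenocarcinoma cells (500 cells/well, DMEM + 10% FBS) were treated with substances for ~72 h at 37C; viability was read by CellTiter-Glo luminescence.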
# [8] = qHTS Counterscreen for compound interference against the NCATS DSHEA and TCM libraries (AID 1919978); details: firefly luciferase detection reagent interference, luminescence
# Summary of the method: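 D-luciferin (1 uM final) or 100 mM potassium phosphate buffer alone was preincubated 15 min at RT with compounds (19.5 nM to 39.8 uM final). Luciferin detection reagent was then added and luminescence read after 30 min at RT.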
# [9] = Dual reporter qHTS for agonist of Pregnane X Receptor (hPXR) against the NCATS DSHEA and TCM libraries: Fluorescence readout (AID 1920058)
# Summary of the method: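 In this qHTS counter-read, reporter-bearing HepG2 cells in charcoal-stripped serum received substances for approximately 24 h before viability was assessed fluorometrically with CellTiter-Fluor.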
# [10] = target: Nuclear receptor subfamily 1 group I member 2 (Homo sapiens) (UniProt O75469); test: Dual reporter qHTS for agonist of Pregnane X Receptor (hPXR) against the NCATS DSHEA and TCM libraries: Luminescence readout (AID 1920059)
# Chain of Nuclear receptor subfamily 1 group I member 2 (Homo sapiens) (O75469 whole entry, looked up): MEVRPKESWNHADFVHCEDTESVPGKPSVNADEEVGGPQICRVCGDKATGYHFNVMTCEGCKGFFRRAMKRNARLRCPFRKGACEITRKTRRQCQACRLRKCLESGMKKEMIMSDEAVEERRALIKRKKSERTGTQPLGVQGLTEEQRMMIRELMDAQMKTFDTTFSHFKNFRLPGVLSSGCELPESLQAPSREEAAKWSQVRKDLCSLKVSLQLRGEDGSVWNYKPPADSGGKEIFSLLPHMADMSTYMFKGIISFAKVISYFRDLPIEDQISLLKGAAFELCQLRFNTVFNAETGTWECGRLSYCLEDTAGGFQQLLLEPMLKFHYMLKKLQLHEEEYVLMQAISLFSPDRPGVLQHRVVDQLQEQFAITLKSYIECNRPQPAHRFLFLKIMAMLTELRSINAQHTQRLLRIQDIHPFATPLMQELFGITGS
# Summary of the method: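 Luminescent PXR reporter read (ONE-Glo) after a CellTiter-Fluor viability read, following 24 h, 37C treatment of HepG2 cells stably carrying hPXR-Luc.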
# [11] = target: Nuclear receptor subfamily 1 group I member 2 (Homo sapiens) (UniProt O75469); test: Dual reporter qHTS for antagonist of Pregnane X Receptor (hPXR) against the NCATS DSHEA and TCM libraries: Luminescence Readout (AID 1920060);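 also: HepG2 cells carrying hPXR luciferase reporter stimulated with rifampicin at 2 µM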
# Summary of the method: (§3)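 hPXR-Luc HepG2 cells exposed 24 h at 37 C to compounds with 2 uM rifampicin in antagonist mode; luciferase luminescence measured by ONE-Glo, with CellTiter-Fluor viability read beforehand.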
# [12] = Dual reporter qHTS for antagonist of Pregnane X Receptor (hPXR) against the NCATS DSHEA and TCM libraries: Fluorescence Readout (AID 1920061)
# Summary of the method: as §3
# [13] = target: Cytochrome P450 3A4 (Homo sapiens) (UniProt P08684); test: qHTS for inhibitors of CYP3A4 against the NCATS DSHEA and TCM libraries (AID 1919971); also: potency is read from the fitted curve at half-maximal effect
# Chain of Cytochrome P450 3A4 (Homo sapiens) (P08684 whole entry, looked up): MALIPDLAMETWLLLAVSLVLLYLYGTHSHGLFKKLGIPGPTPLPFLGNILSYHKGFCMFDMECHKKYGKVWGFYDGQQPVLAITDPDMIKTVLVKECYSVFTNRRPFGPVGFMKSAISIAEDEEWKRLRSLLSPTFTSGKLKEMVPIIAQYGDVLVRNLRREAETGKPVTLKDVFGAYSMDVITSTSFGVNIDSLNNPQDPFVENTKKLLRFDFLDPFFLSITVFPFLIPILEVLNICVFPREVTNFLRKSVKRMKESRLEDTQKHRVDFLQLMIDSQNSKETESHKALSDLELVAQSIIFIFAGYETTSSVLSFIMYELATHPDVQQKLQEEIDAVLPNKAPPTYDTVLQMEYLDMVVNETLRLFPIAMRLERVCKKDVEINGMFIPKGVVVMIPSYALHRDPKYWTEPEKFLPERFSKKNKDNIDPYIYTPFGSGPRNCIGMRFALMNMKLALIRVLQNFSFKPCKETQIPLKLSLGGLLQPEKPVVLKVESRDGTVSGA
# Summary of the method: as §2
# [14] = target: Cytochrome P450 2C9 (Homo sapiens) (UniProt P11712); test: qHTS for inhibitors of CYP2C9 against the NCATS DSHEA and TCM libraries (AID 1919973); also: potency is read from the fitted curve at half-maximal effect
# Chain of Cytochrome P450 2C9 (Homo sapiens) (P11712 whole entry, looked up): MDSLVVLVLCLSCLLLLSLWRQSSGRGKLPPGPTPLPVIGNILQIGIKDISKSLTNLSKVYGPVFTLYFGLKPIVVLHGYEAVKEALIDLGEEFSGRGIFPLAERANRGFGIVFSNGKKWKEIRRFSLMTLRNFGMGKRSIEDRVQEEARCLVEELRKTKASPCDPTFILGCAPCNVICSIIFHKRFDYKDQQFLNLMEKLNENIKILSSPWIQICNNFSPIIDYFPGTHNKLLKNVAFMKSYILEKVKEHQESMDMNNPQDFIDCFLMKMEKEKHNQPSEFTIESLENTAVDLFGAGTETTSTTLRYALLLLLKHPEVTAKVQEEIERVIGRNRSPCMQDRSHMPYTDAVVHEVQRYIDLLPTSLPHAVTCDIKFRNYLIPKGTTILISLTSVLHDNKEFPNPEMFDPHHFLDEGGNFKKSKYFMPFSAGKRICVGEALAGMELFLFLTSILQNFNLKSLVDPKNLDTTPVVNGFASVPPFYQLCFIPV
# Summary of the method: as §2
# [15] = target: Cytochrome P450 1A2 (Homo sapiens) (UniProt P05177); test: qHTS for inhibitors of CYPIA2 against the NCATS DSHEA and TCM libraries (AID 1919976); also: potency is read from the fitted curve at half-maximal effect
# Chain of Cytochrome P450 1A2 (Homo sapiens) (P05177 whole entry, looked up): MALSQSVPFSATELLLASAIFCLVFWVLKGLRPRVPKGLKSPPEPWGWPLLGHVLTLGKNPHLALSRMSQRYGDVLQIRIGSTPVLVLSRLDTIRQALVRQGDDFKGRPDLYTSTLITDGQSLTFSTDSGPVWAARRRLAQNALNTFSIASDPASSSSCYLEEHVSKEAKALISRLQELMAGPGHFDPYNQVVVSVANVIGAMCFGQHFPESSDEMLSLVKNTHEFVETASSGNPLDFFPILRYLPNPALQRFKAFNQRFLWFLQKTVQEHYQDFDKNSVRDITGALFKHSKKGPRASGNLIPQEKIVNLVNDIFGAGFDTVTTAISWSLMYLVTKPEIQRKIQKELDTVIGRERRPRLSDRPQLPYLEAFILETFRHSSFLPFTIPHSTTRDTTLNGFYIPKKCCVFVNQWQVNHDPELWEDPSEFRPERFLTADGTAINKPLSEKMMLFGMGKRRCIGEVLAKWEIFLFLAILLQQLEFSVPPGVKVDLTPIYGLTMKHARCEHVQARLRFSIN
# Summary of the method: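 Furafylline served as the plate control. Compounds met CYP1A2 and pro-luciferin substrate 15 min before NADPH regeneration solution (1x) was added; after 30-45 min at RT, P450-Glo reagent was added for 30 min and luminescence was measured.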
# [16] = target: Glutathione peroxidase 1 (Homo sapiens) (UniProt P07203); test: Primary qHTS Assay for Inhibitors of Recombinant Selenoprotein Glutathione Peroxidase 1 (GPX1) (AID 1845191); also: nearly all actives have a fitted effect of over 65% in size
# Chain of Glutathione peroxidase 1 (Homo sapiens) (P07203 whole entry, looked up): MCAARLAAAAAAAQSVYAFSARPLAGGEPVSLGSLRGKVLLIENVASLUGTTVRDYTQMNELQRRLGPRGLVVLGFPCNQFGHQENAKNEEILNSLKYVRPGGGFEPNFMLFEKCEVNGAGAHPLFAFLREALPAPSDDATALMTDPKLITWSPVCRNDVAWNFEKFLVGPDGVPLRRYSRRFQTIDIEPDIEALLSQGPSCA
# Summary of the method: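 NADPH consumption tracked by fluorescence at 340/450 nm between t=0 and t=15 min, room temperature. Final mix: 10 nM GPX1, 100 nM glutathione reductase, 1 mM GSH, 0.5 mM NADPH, 0.5 mM cumene hydroperoxide, 0.01% BSA; 30 min compound–enzyme preincubation.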
# [17] = target: Mitogen-activated protein kinase 10 (Mus musculus) (UniProt Q61831); test: JNK3 AlphaScreen Assay (AID 530; active = well fitted curve in either direction with a large enough effect, not every such curve was filed as active;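 also: kinase came from lysate of stimulated human HepG2 cells; signal reports phosphorylation of biotinylated GST-cJun 1-79 at Ser73 with 10 µM ATP; series mostly up to about 57 µM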)
# Summary of the method: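 Kinase buffer: 20 mM Tris-HCl pH 7.6, 10 mM MgCl2, 1 mM DTT, 0.1 mM Na3VO4, 0.01% Tween-20; ATP 10 uM. Substrate biotin-GST-cJun(1-79), enzyme from activated HepG2 lysates. Detection by Ser73 phospho-antibody AlphaScreen.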
# [18] = target: Glucocorticoid receptor (Homo sapiens) (UniProt P04150); test: GR-EFC Redistribution (AID 451; calls by dose curve; also: potency is read from the fitted curve at half-maximal effect); details: CHO-K1 GR-EFC translocation, beta-gal luminescence, 2 h
# Chain of Glucocorticoid receptor (Homo sapiens) (P04150 whole entry, looked up, the tested form may be a part): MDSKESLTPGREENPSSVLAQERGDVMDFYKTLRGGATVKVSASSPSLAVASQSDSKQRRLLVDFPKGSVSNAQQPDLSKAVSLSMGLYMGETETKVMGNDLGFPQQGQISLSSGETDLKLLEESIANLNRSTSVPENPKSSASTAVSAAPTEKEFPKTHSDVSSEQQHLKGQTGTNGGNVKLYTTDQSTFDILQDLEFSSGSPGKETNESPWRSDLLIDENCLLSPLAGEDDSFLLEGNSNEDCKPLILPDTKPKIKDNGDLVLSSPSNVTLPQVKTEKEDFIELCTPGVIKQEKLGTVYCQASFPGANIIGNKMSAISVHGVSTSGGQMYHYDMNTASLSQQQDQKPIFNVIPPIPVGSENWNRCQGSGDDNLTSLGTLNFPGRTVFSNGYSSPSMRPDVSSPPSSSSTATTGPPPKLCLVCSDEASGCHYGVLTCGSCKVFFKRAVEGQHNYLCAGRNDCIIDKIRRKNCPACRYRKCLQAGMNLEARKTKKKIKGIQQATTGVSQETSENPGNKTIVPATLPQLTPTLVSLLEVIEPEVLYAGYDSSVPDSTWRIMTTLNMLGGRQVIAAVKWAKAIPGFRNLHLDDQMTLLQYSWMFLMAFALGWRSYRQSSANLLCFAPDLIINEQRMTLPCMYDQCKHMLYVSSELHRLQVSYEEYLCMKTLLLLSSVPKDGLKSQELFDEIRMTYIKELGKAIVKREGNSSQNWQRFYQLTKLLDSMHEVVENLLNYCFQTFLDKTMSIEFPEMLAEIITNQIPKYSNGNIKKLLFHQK
# Summary of the method: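 Translocation of GR-ED fusion to nuclear EA restores b-gal, read by luminescence after 1 h room-temperature detection. Engineered CHO-K1 biosensor cells, 1,000/well, exposed 2 h at 37 C to titrations up to 46 uM final.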
# [19] = target: Dual specificity protein kinase CLK4 (Homo sapiens) (UniProt Q9HAZ1); test: qHTS Assay for Inhibitors of CDC-like Kinase 4 (ADP-FP Assay) (AID 1795); also: series mostly up to about 50 µM; nearly all actives have a fitted effect of over 60% in size
# Chain of Dual specificity protein kinase CLK4 (Homo sapiens) (Q9HAZ1 whole entry, looked up): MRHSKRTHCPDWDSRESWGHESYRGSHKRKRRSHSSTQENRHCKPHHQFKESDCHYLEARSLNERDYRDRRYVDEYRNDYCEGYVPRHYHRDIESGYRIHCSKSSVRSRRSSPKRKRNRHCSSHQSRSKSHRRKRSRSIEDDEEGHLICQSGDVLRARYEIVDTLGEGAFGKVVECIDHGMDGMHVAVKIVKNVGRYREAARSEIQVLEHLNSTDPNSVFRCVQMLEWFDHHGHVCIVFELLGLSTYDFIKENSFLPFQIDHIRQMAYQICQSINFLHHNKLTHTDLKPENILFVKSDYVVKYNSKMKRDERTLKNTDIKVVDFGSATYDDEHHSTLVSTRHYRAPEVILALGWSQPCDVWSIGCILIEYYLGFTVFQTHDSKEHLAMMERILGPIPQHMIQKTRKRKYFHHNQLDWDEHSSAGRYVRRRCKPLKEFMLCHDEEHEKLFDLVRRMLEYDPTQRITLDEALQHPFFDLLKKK
# Summary of the method: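 Recombinant human Clk4 (6.25 nM) phosphorylated RS repeat peptide (100 uM) with 1 uM ATP in Tris pH 7.5/MgCl2/EGTA/DTT/Triton buffer for one hour. ADP was quantified by Transcreener competitive fluorescence polarization against an ADP calibration curve.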
smiles,measurement,setting,value
C=C(C)[C@H]1CC=C(CO)CC1,outcome,[1],inactive
same,outcome,[2],inactive
same,outcome,[3],inactive
same,outcome,[4],inactive
same,Potency,[5],inactive
same,Potency,[6],12.6 µM (active)
same,outcome,[7],inactive
same,max response,[8],2.16%
same,outcome,[9],inactive
same,Potency,[10],inactive
same,outcome,[11],inactive
same,outcome,[12],inactive
COc1ccccc1/C=C/C=O,outcome,[3],inactive
same,outcome,[4],inactive
same,Potency,[13],inactive
same,Potency,[5],inactive
same,Potency,[14],inactive
same,outcome,[7],inactive
same,Potency,[15],25.1 µM (active)
same,max response,[8],-3.3%
same,outcome,[9],inactive
same,Potency,[10],inactive
same,outcome,[12],inactive
CCNC(=NCCCC[C@H](NC(=O)[C@H](CC(C)C)NC(=O)[C@@H](CCCCN=C(NCC)NCC)NC(=O)[C@@H](Cc1ccc(O)cc1)NC(=O)[C@@H](CO)NC(=O)[C@H](Cc1cccnc1)NC(=O)[C@H](Cc1ccc(Cl)cc1)NC(=O)C(Cc1ccc2ccccc2c1)NC(C)=O)C(=O)N1CCCC1C(=O)N[C@H](C)C(N)=O)NCC (stereo not given in full) (Ac-[ξ2Nal][Phe(4-Cl)][3Pal][dS][dY][d(hArg(Et2))]L[hArg(Et2)][ξP][dA]-NH2),Potency,[16],inactive
C=CC[N@@+]12CC[C@]34c5ccccc5N5/C=C6\C7N(/C=C(\C53)[C@@H](C[C@@H]41)/C(=C/CO)C2)c1ccccc1[C@@]71CC[N@@+]2(CC=C)C/C(=C\CO)[C@@H]6C[C@@H]12 (stereo not given in full),Potency,[16],inactive
CCCCC/C=C/C/C=C/CCCCCCCC(=O)O,outcome,[3],inactive
same,outcome,[4],inactive
same,Potency,[16],inactive
same,Potency,[13],22.4 µM (active)
same,Potency,[14],12.6 µM (active)
same,Potency,[6],22.4 µM (active)
same,outcome,[7],inactive
same,max response,[8],0.865%
same,outcome,[9],inactive
same,Potency,[10],inactive
same,outcome,[12],inactive
COc1ccc(-c2nn3c(-c4ccco4)nnc3s2)cc1OC,Potency,[16],inactive
CCCCCC/C=C/CCCCCCCCCC(=O)O,outcome,[3],inactive
same,outcome,[4],inactive
same,Potency,[13],inactive
same,Potency,[5],inactive
same,outcome,[7],inactive
same,max response,[8],3.83%
same,outcome,[9],inactive
same,Potency,[10],inactive
same,outcome,[11],inactive
same,outcome,[12],inactive
CCCCCCCC/C=C/CCCCCCCC(=O)O,outcome,[3],inactive
same,Potency,[16],inactive
same,Potency,[5],inactive
same,Potency,[14],14.1 µM (active)
same,Potency,[6],3.55 µM (active)
same,outcome,[7],inactive
same,max response,[8],-3.39%
same,outcome,[9],inactive
same,Potency,[10],inactive
same,outcome,[11],inactive
same,outcome,[12],inactive
CC(=O)O[C@@H]1CC[C@@]2(C)[C@@H](CC[C@]3(C)[C@@H]2C(=O)C=C2[C@@H]4[C@@H](C)[C@H](C)CC[C@]4(C)CC[C@]23C)[C@@]1(C)C(=O)O,outcome,[2],inactive
same,outcome,[3],inactive
same,outcome,[4],inactive
same,Potency,[5],inactive
same,Potency,[14],14.1 µM (active)
same,Potency,[6],3.55 µM (active)
same,max response,[8],-0.124%
same,outcome,[9],inactive
same,Potency,[10],inactive
same,outcome,[12],inactive
C=C1CC[C@H]2C[C@@H]1C2(C)C,outcome,[3],inactive
same,outcome,[4],inactive
same,Potency,[13],inactive
same,Potency,[5],inactive
same,Potency,[14],inactive
same,Potency,[6],inactive
same,outcome,[7],inactive
same,Potency,[15],inactive
same,max response,[8],0.51%
same,outcome,[9],inactive
same,Potency,[10],inactive
same,outcome,[11],inactive
same,outcome,[12],inactive
CCCCCCCCCCCC(=O)O,Potency,[17],inactive
same,outcome,[3],inactive
same,outcome,[4],inactive
same,Potency,[13],inactive
same,Potency,[5],inactive
same,outcome,[7],inactive
same,max response,[8],3.72%
same,outcome,[9],inactive
same,Potency,[10],inactive
same,outcome,[11],inactive
same,outcome,[12],inactive
Cc1nc2cnc(N3CCOCC3)nc2n(CCc2ccccc2)c1=O,Potency,[18],> 46 µM
same,Potency,[17],inactive
same,Potency,[19],inactive
